Entries with a potency or affinity are not part of this list. The source made the active and inactive calls.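 How the source made its calls: active means signal-lowering compounds whose fitted half-maximal concentration is at or below twice the top tested dose in every run; inconclusive means runs disagree, flat 30 to 70% inhibition, or poor curve fit; inactive means the rest.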
target: Protein S100-A4 (Homo sapiens) (UniProt P26447); assay: S100A4-myosin IIA binding inhibitor potency, dose response, biochemical, fluorescence polarization, cherry-picked hits (AID 687001); conditions: FP, S100A4/TAMRA-myosin IIA peptide binding; series mostly up to 11 µM
Sequence (P26447 whole entry, looked up): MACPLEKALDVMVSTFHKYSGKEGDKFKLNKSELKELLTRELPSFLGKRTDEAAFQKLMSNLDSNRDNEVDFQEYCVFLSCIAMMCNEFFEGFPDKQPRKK

outcome, inactive:
Cc1ccc(S(=O)(=O)N(C)C[C@@H]2OCCCC[C@@H](C)Oc3ccc(NS(C)(=O)=O)cc3C(=O)N([C@@H](C)CO)C[C@@H]2C)cc1
COCC(=O)N1C[C@H]2[C@@H](c3ccccc31)[C@@H](CO)N2C(=O)Nc1ccccc1F
O=C(CCN1CCCCC1)N[C@H]1CC[C@H](CCn2cc(-c3ccccc3)nn2)O[C@@H]1CO
C[C@@H]1CN([C@H](C)CO)C(=O)c2cc(NC(=O)Nc3ccc(C(F)(F)F)cc3)ccc2O[C@@H]1CN(C)C(=O)Nc1ccc(C(F)(F)F)cc1
COc1ccccc1N1CC(C(=O)Nc2ccc(C)c(S(=O)(=O)N3CCOCC3)c2)CC1=O (centres undefined)
C[C@@H]1CN([C@@H](C)CO)S(=O)(=O)c2ccc(-c3cccc(C#N)c3)cc2O[C@@H]1CN(C)C(=O)c1ccc(F)cc1
OCCC1CN(Cc2ccc3c(c2)CCO3)CCN1Cc1ccc(F)cc1 (centres undefined)
CCCC(=O)Nc1ccc2c(c1)C(=O)N(C)C[C@H](OC)[C@H](C)CN(Cc1ccccc1)[C@@H](C)CO2
N#C[C@@H]1[C@H](c2ccccc2C2=CCCCC2)[C@@H](CO)N1S(=O)(=O)c1cccc(F)c1
Cc1ccc(NS(=O)(=O)c2ccc(-c3coc(C)n3)cc2)c(C)c1
COc1ccccc1-c1noc2c1C(=O)N(Cc1cn(-c3ccc(Cl)cc3)nn1)CC2
CCn1c(SCC(=O)O)nnc1-c1ccc2[nH]c(C)c(C)c2c1
C[C@@H]1CN([C@H](C)CO)C(=O)c2cc(C#Cc3ccccc3)cnc2O[C@@H]1CN(C)C(=O)c1ccccc1F
Cc1cc(Nc2cccc(F)c2)cc(=O)n1-c1cccc(F)c1
CC(NC(=O)Nc1ccc(F)cc1)c1ccc2c(c1)OCO2 (centres undefined)
CCCN1[C@H](C(=O)N2CCCCC2)[C@@H](CO)[C@@H]2Cn3c(ccc(-c4ccccc4F)c3=O)[C@@H]21
Cc1ccc(S(C)(=O)=O)cc1C(=O)OCC(=O)N(Cc1ccccc1)Cc1ccccc1
Cc1cccc2c(CC(=O)Nc3ccccc3)noc12
CCOc1ccc(S(=O)(=O)N2CCCC(C(=O)NCC3CCCO3)C2)cc1Cl (centres undefined)
OC(CNC1CCCCCC1)COc1cccc2ccccc12 (centres undefined)
Cc1ccc(S(=O)(=O)NCCC(=O)NCC(=O)Nc2c(C)cccc2C)cc1C
O=C(O)[C@@H]1[C@@H](CO)[C@@H]2Cn3c(ccc(/C=C/c4ccccc4)c3=O)[C@@H]2N1C(=O)C1CCCC1
O=C(Nc1nnc(S(=O)(=O)N2CCN(c3ccc(F)cc3)CC2)s1)c1ccccc1
CCN(CC(=O)Nc1c(F)cccc1F)C(=O)CNC(=O)c1cccs1
O=C(C[C@H]1C=C[C@H](NC(=O)c2ccc(F)cc2)[C@H](CO)O1)NCc1ccncn1
CCCC(=O)Nc1ccc2c(c1)OC[C@@H](C)N(Cc1ccncc1)C[C@H](C)[C@H](OC)CN(C)C2=O
O=C(O)CSc1c2c(nc3cc(C(=O)Nc4cccc(C(F)(F)F)c4)ccc13)CCCC2
Cc1ccc(S(=O)(=O)Nc2ccc3c(c2)C(=O)N([C@@H](C)CO)C[C@@H](C)[C@@H](CN(C)CC2CC2)OCCCC[C@@H](C)O3)cc1
O=C(C[C@@H]1C[C@H]2c3cc(NC(=O)NC4CCCC4)ccc3O[C@H]2[C@H](CO)O1)NCCc1ccccc1
COc1ccc(CN2CC3(CN(C(=O)c4ccccc4)C3)c3c([nH]c4cc(OC)ccc34)[C@H]2CO)cc1
C[C@@H]1CCCCO[C@@H](CN(C)Cc2ccc(C(=O)O)cc2)[C@H](C)CN([C@H](C)CO)C(=O)c2cc(NC(=O)CCCN(C)C)ccc2O1
COc1cc(Cl)ccc1OCc1cc(C(=O)N2CCCCCCC2)no1
COc1ccc(NC(=O)N(C)C[C@H]2Oc3ccc(N(C)C)cc3C(=O)N([C@@H](C)CO)C[C@@H]2C)cc1
C[C@H]1CCCCO[C@H](CN(C)C(=O)Nc2ccc(C(F)(F)F)cc2)[C@@H](C)CN([C@@H](C)CO)C(=O)c2cc(NS(=O)(=O)c3ccccc3)ccc2O1
COc1cc2c3nnc(-c4ccc(F)cc4)c-3cn(Cc3ccc(C)cc3)c2cc1OC
CC(C)C#Cc1ccc([C@H]2[C@@H](CO)N(C(=O)c3cccc(F)c3)[C@H]2C#N)cc1
COc1ccc(CN(C)C[C@@H]2OCCCC[C@H](C)Oc3ccc(NS(=O)(=O)c4cn(C)cn4)cc3C(=O)N([C@@H](C)CO)C[C@H]2C)cc1
COCCCN1CC(=O)N2C(c3ccccc3)c3[nH]c4ccccc4c3C[C@H]2C1=O (some centres undefined)
Cc1ccc2c(nc3s/c(=C\c4ccc(-c5ccccc5C(=O)O)o4)c(=O)n32)c1C

From PubChem BioAssay AID687001 (Broad Institute, 2013)
